{"source": "PubChem BioAssay (EPA / NIEHS)", "key": {"[1]": {"assay": "TOX21_p53_BLA_p3_viability: Viability Assessment in the Tox21 HCT-116 p53 Agonism Beta-lactamase Assay, Phase 3 (AID 2283593);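 note: cells exposed to compound for 16 h before reading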", "in_short": "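Cellular ATP was quantified by CellTiter-Glo luminescence, read after 30 min at room temperature. Beforehand, HCT116 cells (4000/well) received compound 5 h post-seeding, 217-fold diluted from DMSO, then incubated 16 h at 37C.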"}, "[2]": {"target": "Cellular tumor antigen p53 (Homo sapiens) (UniProt P04637)", "sequence (P04637 whole entry, looked up)": "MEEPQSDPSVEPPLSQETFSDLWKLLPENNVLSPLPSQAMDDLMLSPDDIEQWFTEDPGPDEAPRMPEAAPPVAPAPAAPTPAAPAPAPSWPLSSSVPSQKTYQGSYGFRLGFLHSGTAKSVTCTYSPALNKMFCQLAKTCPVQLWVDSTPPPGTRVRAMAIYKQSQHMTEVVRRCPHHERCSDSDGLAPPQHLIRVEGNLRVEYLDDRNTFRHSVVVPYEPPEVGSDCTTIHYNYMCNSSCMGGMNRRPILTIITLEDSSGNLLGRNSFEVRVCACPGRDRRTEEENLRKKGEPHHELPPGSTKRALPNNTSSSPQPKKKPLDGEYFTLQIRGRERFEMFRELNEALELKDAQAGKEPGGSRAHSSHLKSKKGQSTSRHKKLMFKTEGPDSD", "assay": "TOX21_p53_BLA_p3_ratio: Tox21 HCT-116 p53 Agonism Beta-lactamase Assay, Ratio, Phase 3 (AID 2283596)", "in_short": "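HCT116 p53-bla cells (4000/well) given compound in DMSO (217-fold dilution) after 5 h, incubated 16 h at 37C. CCF4-AM substrate 2 h at room temperature; 460/530 nm emission ratio, gain fitted against DMSO.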"}, "[3]": {"assay": "TOX21_p53_BLA_p4_viability: Viability Assessment in the Tox21 HCT-116 p53 Agonism Beta-lactamase Assay, Phase 4 (AID 2283597);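 note: hits lower the luminescence signal meaning cytotoxicity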", "in_short": "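Compound exposure of HCT116 cells lasts 16 h at 37C, 5% CO2, with DMSO stocks diluted 217-fold. Cellular ATP is then quantified by CellTiter-Glo luminescence after 30 min at room temperature.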"}, "[4]": {"target": "Cellular tumor antigen p53 (Homo sapiens) (UniProt P04637)", "assay": "TOX21_p53_BLA_p5_ratio: Tox21 HCT-116 p53 Agonism Beta-lactamase Assay, Ratio, Phase 5 (AID 2283599)", "in_short": "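Beta-lactamase reporter ratio (blue 460 nm over green 530 nm, 405 nm excitation) after 2 h CCF4-AM loading, in HCT-116 cells exposed 16 h at 37 C to compounds pinned at 217-fold dilution. Increases relative to DMSO baseline scored.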"}, "[5]": {"assay": "TOX21_p53_BLA_p5_viability: Viability Assessment in the Tox21 HCT-116 p53 Agonism Beta-lactamase Assay, Phase 5 (AID 2283600)", "in_short": "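Counter-readout for cytotoxicity: ATP-dependent luminescence from CellTiter-Glo, read in the beta-lactamase wells after 30 min at RT, following a 16 h compound exposure at 37C.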"}, "[6]": {"target": "Cellular tumor antigen p53 (Homo sapiens) (UniProt P04637)", "assay": "TOX21_p53_BLA_p2_ratio: Tox21 HCT-116 p53 Agonism Beta-lactamase Assay, Ratio, Phase 2 (AID 2283592)", "in_short": "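An inducible beta-lactamase reporter in HCT116 cells signals p53 pathway activation. After 16 h chemical exposure at 37C, cells load CCF4-AM substrate for 2 h at room temperature; activity is the cleaved/uncleaved emission ratio relative to DMSO.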"}, "[7]": {"target": "Cellular tumor antigen p53 (Homo sapiens) (UniProt P04637)", "assay": "TOX21_p53_BLA_p4_ratio: Tox21 HCT-116 p53 Agonism Beta-lactamase Assay, Ratio, Phase 4 (AID 2283601)", "in_short": "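Signal is the blue/green (460nm/530nm) ratio of cleaved versus uncleaved CCF4-AM substrate, read after 2 h substrate loading. Cells were HCT116 carrying the p53-responsive beta-lactamase reporter, dosed 16 h at 37C, 5% CO2; CellTiter-Glo measured in parallel.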"}, "[8]": {"target": "Thyroid hormone receptor alpha (Rattus norvegicus) + Thyroid hormone receptor beta (Rattus norvegicus) (UniProt P18113+P63059)", "assay": "TOX21_TR_LUC_GH3_Antagonist_Followup: Tox21 GH3 Thyroid Hormone Receptor Antagonism Luciferase Follow-Up Assay (AID 2283942)", "in_short": "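Confirmatory qHTS, antagonist mode: T3 (1.0 nM final) + test cpd, 15 conc, 92 uM–5nM final, GH3 rat pituitary line, 24 h, 37C. Luc reporter, RLU vs DMSO.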"}, "THRA (gene 7067)": {"target": "THRA (gene 7067) (UniProt P10827)", "sequence (P10827 whole entry, looked up, the tested form may be a part)": "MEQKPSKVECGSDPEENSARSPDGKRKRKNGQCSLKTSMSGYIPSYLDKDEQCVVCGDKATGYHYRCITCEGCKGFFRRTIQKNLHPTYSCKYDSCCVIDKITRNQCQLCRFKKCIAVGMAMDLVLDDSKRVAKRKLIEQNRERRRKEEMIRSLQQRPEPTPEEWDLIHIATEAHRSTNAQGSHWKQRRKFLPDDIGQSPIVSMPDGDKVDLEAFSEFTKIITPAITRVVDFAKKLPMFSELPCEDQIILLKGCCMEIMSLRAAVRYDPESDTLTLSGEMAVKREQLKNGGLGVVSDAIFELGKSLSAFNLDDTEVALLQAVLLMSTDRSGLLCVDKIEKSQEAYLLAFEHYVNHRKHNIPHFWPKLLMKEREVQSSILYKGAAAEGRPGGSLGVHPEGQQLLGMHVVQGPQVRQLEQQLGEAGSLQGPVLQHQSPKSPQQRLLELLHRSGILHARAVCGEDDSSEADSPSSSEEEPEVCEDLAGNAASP", "assay": "TOX21_TRA_COA_Antagonist_Followup_ratio: Tox21 Thyroid Hormone Receptor alpha Antagonism through Coactivator Recruitment Follow-Up Assay, Ratio (AID 2283953)", "in_short": "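520:495 nm emission ratio (excitation 340 nm) reports fluorescein-SRC-2 peptide recruitment to GST-TRα LBD by TR-FRET with Tb anti-GST antibody. Values were normalized to DMSO (0%) and T3 control wells (100%); loss of signal indicated antagonism.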"}, "THRB (gene 7068) [9]": {"target": "THRB (gene 7068) (UniProt P10828)", "sequence (P10828 whole entry, looked up, the tested form may be a part)": "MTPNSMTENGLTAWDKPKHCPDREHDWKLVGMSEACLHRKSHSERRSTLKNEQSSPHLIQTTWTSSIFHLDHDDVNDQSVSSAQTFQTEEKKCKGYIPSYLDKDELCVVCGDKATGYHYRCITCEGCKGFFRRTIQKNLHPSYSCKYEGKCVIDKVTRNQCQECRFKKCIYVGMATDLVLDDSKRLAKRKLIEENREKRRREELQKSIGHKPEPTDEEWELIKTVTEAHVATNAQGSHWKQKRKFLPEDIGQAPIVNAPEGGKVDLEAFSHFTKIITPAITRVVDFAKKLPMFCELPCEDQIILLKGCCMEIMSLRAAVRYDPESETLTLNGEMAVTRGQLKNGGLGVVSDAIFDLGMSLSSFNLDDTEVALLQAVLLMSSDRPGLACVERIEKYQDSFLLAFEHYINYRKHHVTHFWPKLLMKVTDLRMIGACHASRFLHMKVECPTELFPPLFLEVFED", "assay": "TOX21_TRB_BLA_Antagonist_Followup_ratio: Tox21 Thyroid Hormone Receptor beta Antagonism Beta-lactamase (BLA) Follow-Up Assay, Ratio (AID 2283958)", "in_short": "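HEK293T TRb-bla (GAL4 DBD + hTRβ LBD), 2% cs-FBS phenol red-free DMEM, 5 h attach; cpds 11-pt triplicate, 18 h 37C; CCF4-AM 2 h RT; 460/530 ratio vs DMSO; CellTiter-Glo viability same wells.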"}, "[10]": {"assay": "TOX21_TRB_BLA_Antagonist_Followup_viability: Viability Assessment in the Tox21 Thyroid Hormone Receptor beta Antagonism Beta-lactamase (BLA) Follow-Up Assay (AID 2283961)", "in_short": "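Cytotoxicity is measured in parallel with the antagonist-mode TRβ beta-lactamase screen, using ATP-coupled luciferase luminescence. Engineered HEK293T cells are treated for 18 h with 11-point compound series in triplicate.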"}, "THRB (gene 7068) [11]": {"target": "THRB (gene 7068) (UniProt P10828)", "assay": "TOX21_TRB_COA_Antagonist_Followup_ratio: Tox21 Thyroid Hormone Receptor beta Antagonism through Coactivator Recruitment Follow-Up Assay, Ratio (AID 2283967)", "in_short": "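Test compound was incubated with 5.0 nM GST-TRβ LBD in 0.10% BSA. Then 200 nM fluorescein-SRC-2 peptide and 2 nM terbium anti-GST antibody were added. TR-FRET (520:495 nm) was measured and normalized to DMSO and T3 controls.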"}, "[12]": {"target": "Retinoic acid receptor RXR-alpha (Homo sapiens) (UniProt P19793)", "sequence (P19793 whole entry, looked up, the tested form may be a part)": "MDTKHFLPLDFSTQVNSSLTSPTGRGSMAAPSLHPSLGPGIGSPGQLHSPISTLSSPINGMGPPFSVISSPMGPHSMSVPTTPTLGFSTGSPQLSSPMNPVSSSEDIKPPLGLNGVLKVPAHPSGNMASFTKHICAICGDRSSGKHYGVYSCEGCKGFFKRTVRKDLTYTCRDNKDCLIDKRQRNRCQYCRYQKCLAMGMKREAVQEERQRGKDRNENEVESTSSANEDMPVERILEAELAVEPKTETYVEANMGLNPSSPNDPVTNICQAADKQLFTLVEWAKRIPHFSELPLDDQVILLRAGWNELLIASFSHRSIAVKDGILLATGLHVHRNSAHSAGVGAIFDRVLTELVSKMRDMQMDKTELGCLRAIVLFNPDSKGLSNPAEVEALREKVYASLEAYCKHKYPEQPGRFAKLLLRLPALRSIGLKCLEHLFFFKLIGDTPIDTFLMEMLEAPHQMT", "assay": "TOX21_TR_RXR_BLA_Antagonist_Followup_ratio: Tox21 Thyroid Hormone Receptor beta Retinoid X Receptor alpha (RXRa) Antagonism Beta-lactamase (BLA) Follow-Up Assay, Ratio (AID 2283972)", "in_short": "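Antagonist mode used GAL4 UAS-driven beta-lactamase in HEK293T cells expressing RXRa, treated for 16 h with compound concentration series. Activity was taken from the blue/green (460:530 nm) ratio of cleaved to uncleaved substrate.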"}, "[13]": {"assay": "TOX21_TR_RXR_BLA_Antagonist_Followup_viability: Viability Assessment in the Tox21 Thyroid Hormone Receptor beta Retinoid X Receptor alpha (RXRa) Antagonism Beta-lactamase (BLA) Follow-Up Assay (AID 2283979)", "in_short": "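Follow-up compounds (11 concentrations, triplicate) were incubated 16 h at 37C/5% CO2 with HEK293T RXRa-bla cells seeded at 2,500/well in charcoal-stripped-serum medium. ATP content by CellTiter-Glo luminescence gave viability; curves fitted in both directions against DMSO.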"}}, "note": "Inconclusive results are not listed. Active and inactive are the calls of the source. Rule for the calls: active = hit-call score of the fitted dose curve at least 0.9, where 1 is the maximum; inconclusive = response in the unintended direction; inactive = score below 0.9.", "data": [{"smiles": "C[C@](N)(Cc1ccc(O)cc1)C(=O)O", "values": [{"measurement": "outcome", "setting": "[1]", "result": "inactive"}, {"measurement": "outcome", "setting": "[2]", "result": "inactive"}, {"measurement": "outcome", "setting": "[3]", "result": "inactive"}, {"measurement": "outcome", "setting": "[4]", "result": "inactive"}, {"measurement": "outcome", "setting": "[5]", "result": "inactive"}]}, {"smiles": "FC(F)(F)C(Cl)(Cl)Cl", "values": [{"measurement": "outcome", "setting": "[6]", "result": "inactive"}, {"measurement": "outcome", "setting": "[5]", "result": "inactive"}, {"measurement": "outcome", "setting": "[7]", "result": "inactive"}]}, {"smiles": "O=C(O)c1cc(C(=O)O)cc(C(=O)O)c1", "values": [{"measurement": "outcome", "setting": "[1]", "result": "inactive"}, {"measurement": "outcome", "setting": "[2]", "result": "inactive"}, {"measurement": "outcome", "setting": "[3]", "result": "inactive"}, {"measurement": "outcome", "setting": "[4]", "result": "inactive"}]}, {"smiles": "CN1CCCC(CC2c3ccccc3Sc3ccccc32)C1", "note": "(centres undefined)", "values": [{"measurement": "AC50", "setting": "[8]", "result": "15.5 µM (active)"}, {"measurement": "outcome", "setting": "THRA (gene 7067)", "result": "inactive"}, {"measurement": "outcome", "setting": "THRB (gene 7068) [9]", "result": "inactive"}, {"measurement": "AC50", "setting": "[10]", "result": "8.56 µM (active)"}, {"measurement": "outcome", "setting": "THRB (gene 7068) [11]", "result": "inactive"}, {"measurement": "outcome", "setting": "[12]", "result": "inactive"}, {"measurement": "outcome", "setting": "[13]", "result": "inactive"}]}]}
